This passage reports Inhibition results from ChEMBL document CHEMBL1157539, “Thousands of chemical starting points for antimalarial lead identification” (Nature, 2010).

Common to all, as to type: functional
Test [1] concerns Plasmodium falciparum. In words: GSK_TCMDC: Inhibition of Plasmodium falciparum 3D7 in whole red blood cells, using parasite LDH activity as an index of growth. Test compounds present at 2uM.
Test [2] has as its system Plasmodium falciparum. In words: GSK_TCMDC: Inhibition of Plasmodium falciparum Dd2 in whole red blood cells, using parasite LDH activity as an index of growth. Test compounds present at 2uM.
Another test relates to HepG2. As to the kind of experiment: GSK_TCMDC: Percent inhibition of human HepG2 cell line. Test compounds present at 10uM.

Usually Inhibition stands for the drop in the measured response relative to a control, in per cent. Low values mean a weak effect, high ones a strong effect. Regarding `COc1cccc(C2CCCN(CCCCNC(=O)c3ccc(NC(=O)c4ccc(Cl)cc4)cc3)C2)c1` (stereo not drawn), the Inhibition in the test on Plasmodium falciparum [1] is 95%; with Plasmodium falciparum [2] it was 6%; in the test with HepG2, 24%.

For `CCN(CCCN1CCCCC1)c1cc(C)nc(Nc2cccc(OC(F)(F)F)c2)n1.O=C(O)C(F)(F)F`, the values for the Inhibition with Plasmodium falciparum [1], in the test with Plasmodium falciparum [2] and in the test on HepG2 were 100%, 99% and 32%, respectively.

On to `CC(C)Oc1cc2c(cc1NS(=O)(=O)c1ccc(-c3cccs3)cc1)CCN(C)CC2.Cl`, for which the Inhibition with Plasmodium falciparum [1] was 88%; in the test with Plasmodium falciparum [2] it was 9%; with HepG2 it was 9%.

Take `Cc1cc(CN2CCC(Nc3ncc(-c4ccsc4)c4nc(C(F)(F)F)ccc34)CC2)no1.Cl`: the Inhibition is given as 81% in the test with Plasmodium falciparum [1], 67% in the test on Plasmodium falciparum [2] and 8% in the test on HepG2.

As to `Oc1ccccc1CN1CCCC(COC(c2ccc(F)cc2)c2ccc(F)cc2)C1` (stereo not drawn), the Inhibition in the test with Plasmodium falciparum [1] is reported as 97%; in the test on Plasmodium falciparum [2], 98%; in the test on HepG2, 19%.

Take `Clc1ccc(Sc2cncnc2N2CCOCC2)cc1`: the Inhibition is 95% in the test with Plasmodium falciparum [1], 0% in the test with Plasmodium falciparum [2] and 66% with HepG2.

Take `CCc1cn2c3c(cc(C(=O)N[C@@H](Cc4ccccc4)[C@H](O)CNC4CCCCC4)cc13)N(CC)S(=O)(=O)CC2.O=CO`: the Inhibition in the test on Plasmodium falciparum [1] stood at 98%; with Plasmodium falciparum [2], 98%; with HepG2, 8%.

As to `COc1ccc(-c2ccc(NC(=O)c3cccc(Cl)c3)c(F)c2)cc1CN1CCCN(C)CC1.O=C(O)C(F)(F)F`, the Inhibition is 100% in the test with Plasmodium falciparum [1], 42% in the test on Plasmodium falciparum [2] and 43% with HepG2.

As for `CN1CCN(CC(=O)Nc2cccc(-c3cccc(-c4nc5cc(F)ccc5[nH]4)c3)c2)CC1`, the Inhibition in the test with Plasmodium falciparum [1] is recorded as 100%; in the test with Plasmodium falciparum [2], 98%; in the test with HepG2, 16%.

Turning to `O=C1C(c2ccccc2)=C(Nc2ccc(Cl)cc2)c2ccccc21`, the Inhibition in the test on Plasmodium falciparum [1] is listed as 91%; with Plasmodium falciparum [2] it was 59%; with HepG2, 5%.

As for `CCOc1ccc2nc(C)cc(N/N=C/c3cccc([N+](=O)[O-])c3)c2c1`, the Inhibition in the test with Plasmodium falciparum [1] turned out to be 100%; in the test with Plasmodium falciparum [2] it was 93%; in the test on HepG2 it was 7%.

As for `CCNc1cc(C(=O)N[C@@H](Cc2ccccc2)[C@H](O)CNCc2cc(OC)cc(OC)c2)cc(N2CCCC2=O)c1.Cl`, the Inhibition with Plasmodium falciparum [1] is reported as 100%; with Plasmodium falciparum [2] it was 75%; in the test on HepG2 it was 0%.

In the case of `O=C(Nc1ccc2c(c1)CCC2)c1ccc(N2CCN(c3ccncc3)CC2)cc1.O=C(O)C(F)(F)F`, the Inhibition is recorded as 100% in the test with Plasmodium falciparum [1], 75% in the test with Plasmodium falciparum [2] and 72% with HepG2.

Take `Cc1ccc(S(=O)(=O)O)cc1.N=C(N)NCCCC(=O)NCC(N)=O`: the figures for the Inhibition in the test on Plasmodium falciparum [1], with Plasmodium falciparum [2] and with HepG2 were 100%, 0% and 20%, respectively.

As to `CCCCCn1c(Sc2ccc(C#N)c([N+](=O)[O-])c2)nnc1-c1ccc(Cl)cc1`, the Inhibition in the test with Plasmodium falciparum [1] is 88%; in the test on Plasmodium falciparum [2], 29%; with HepG2 it was 18%.

As for `CC(=O)Nc1ccc2[nH]cc(C3CCN(CC4CCN(C(=O)/C=C/c5ccc(Cl)c(Cl)c5)CC4)CC3)c2n1`, the Inhibition with Plasmodium falciparum [1] is 100%; in the test on Plasmodium falciparum [2] it was 99%; with HepG2, 21%.

In the case of `Cc1c(-c2ccccc2)ccc2[nH]cc(CC#N)c12`, the Inhibition in the test on Plasmodium falciparum [1] is on record as 95%; in the test with Plasmodium falciparum [2], 85%; with HepG2 it was 2%.

For `Cn1cncc1C(=O)Nc1cccc(-c2cccc(-c3nc4ccccc4[nH]3)c2)c1`, the Inhibition with Plasmodium falciparum [1] turned out to be 100%; in the test with Plasmodium falciparum [2], 35%; with HepG2, 9%.

Consider `Cc1ccc(-c2ccc(NC(=O)N3CCc4cc(Br)c(N5CCN(C)CC5)cc43)cc2)cn1`, for which the values for the Inhibition in the test with Plasmodium falciparum [1], with Plasmodium falciparum [2] and with HepG2 were 80%, 16% and 86%, respectively.

Consider `O=C(Nc1cccc(-c2nn3ccccc3c2-c2ccnc(Nc3cccc(C(F)(F)F)c3)n2)c1)c1c(F)cccc1F`, for which the Inhibition worked out at 97% in the test with Plasmodium falciparum [1], 91% with Plasmodium falciparum [2] and 43% in the test with HepG2.

Turning to `CN(C)CCOc1cccc(-c2cnc(N)c(-c3nc4cc(S(C)(=O)=O)ccc4[nH]3)c2)c1.O=C(O)C(F)(F)F`, the Inhibition with Plasmodium falciparum [1] was 100%; in the test on Plasmodium falciparum [2] it was 82%; in the test on HepG2, 39%.

Consider `Cl.FC(F)(F)c1cc(CNCCCNc2nc3ccncc3[nH]2)ccc1Cl`, for which the figures for the Inhibition in the test with Plasmodium falciparum [1], with Plasmodium falciparum [2] and in the test with HepG2 were 99%, 15% and 11%, respectively.

With `Cc1nc(Nc2ccc(F)cc2)nc(N2CCc3cc(O)ccc3C2C)c1C.Cl` (stereo not drawn), the figures for the Inhibition with Plasmodium falciparum [1], in the test with Plasmodium falciparum [2] and with HepG2 were 99%, 97% and 0%, respectively.

As for `O=C(/C=C/c1ccccc1Cl)Nc1ccc(Br)c(OCCN2CCCCC2)c1.O=C(O)C(=O)O`, the Inhibition with Plasmodium falciparum [1] turned out to be 99%; in the test with Plasmodium falciparum [2], 25%; in the test on HepG2 it was 11%.

On to `Clc1ccc(OCc2ccccc2)c(-c2nc(-c3nc4ccc(Cl)cc4[nH]3)cs2)c1`, for which the results for the Inhibition with Plasmodium falciparum [1], with Plasmodium falciparum [2] and in the test on HepG2 were 99%, 60% and 0%, respectively.

Regarding `FC(F)(F)c1ccc2nccc(NCc3ccccc3)c2c1`, the Inhibition amounted to 93% with Plasmodium falciparum [1], 56% in the test on Plasmodium falciparum [2] and 18% in the test on HepG2.

Turning to `Nc1nc(N)c2c(n1)CCC(c1ccccc1)C2` (stereo not drawn), the Inhibition is on record as 93% in the test on Plasmodium falciparum [1], 0% with Plasmodium falciparum [2] and 55% with HepG2.

On to `Cc1cc(NCCC(=O)NCc2cccc(F)c2)nc(Nc2ccccc2)n1.O=C(O)C(F)(F)F`, for which the Inhibition in the test with Plasmodium falciparum [1] stood at 94%; in the test on Plasmodium falciparum [2], 15%; in the test with HepG2, 0%.

As for `O=C(Nc1ccc(-c2ccccc2)cc1)Nc1cccc(Cn2ncc(N3CCNCC3)c(Cl)c2=O)c1.O=C(O)C(F)(F)F`, the values for the Inhibition in the test with Plasmodium falciparum [1], with Plasmodium falciparum [2] and with HepG2 were 100%, 59% and 30%, respectively.

`CC(CN1CCN(C)CC1)C(=O)Nc1ccc(-c2ccc(-c3nc4ccccc4[nH]3)s2)cc1` (stereo not drawn): the Inhibition in the test on Plasmodium falciparum [1] was 100%; in the test on Plasmodium falciparum [2] it was 79%; in the test on HepG2, 5%.

For `Cc1ccc(C(=O)Nc2cc(S(=O)(=O)N3CCCC3)ccc2OCC(F)(F)F)cc1`, the Inhibition with Plasmodium falciparum [1] was determined as 93%; in the test on Plasmodium falciparum [2], 3%; in the test on HepG2, 0%.
